Screens deposited in PubChem BioAssay by National Center for Advancing Translational Sciences (NCATS).
Most compounds without a hit are left out; they make up all but 10% or so of the library.
ELG1 DNA repair: blocks ELG1-dependent DNA repair in HEK293T cells | HEK293T ELG1-luciferase reporter, luminescence, 16 h; DNA damage induced by 5-fluorouridine | Potency, µM (top dose mostly 46.1 µM), for the others: at the highest dose activity change, negative = inhibition, most hits filed as inhibitors | 330,000 tested, 2.3% active; note: % is set by controls: 0 for no effect and ±100 for the full control effect; nearly all actives have a fitted effect of over 55% in size
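Reporter activity after DNA damage by 5-fluorouridine is monitored. Compound-treated cells incubate 16 hr at 37 °C, then ONE-Glo is added for 30 min before luminescence reading.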
RORgamma inh: ROR gamma (mouse) transcription inhibition; Potency, µM (top dose mostly 53.6 µM), inactives show at the top dose activity change, negative = inhibition, hits mostly inhibitors; Drosophila S2 Gal4-RORgamma UAS-luciferase reporter, 20 h; P51450; 310,000 tested, 5.4% active; note: % is set by controls: 0 for no effect and ±100 for the full control effect; nearly all actives have a fitted effect of over 60% in size
Target sequence (P51450 whole entry, looked up, the tested form may be a part): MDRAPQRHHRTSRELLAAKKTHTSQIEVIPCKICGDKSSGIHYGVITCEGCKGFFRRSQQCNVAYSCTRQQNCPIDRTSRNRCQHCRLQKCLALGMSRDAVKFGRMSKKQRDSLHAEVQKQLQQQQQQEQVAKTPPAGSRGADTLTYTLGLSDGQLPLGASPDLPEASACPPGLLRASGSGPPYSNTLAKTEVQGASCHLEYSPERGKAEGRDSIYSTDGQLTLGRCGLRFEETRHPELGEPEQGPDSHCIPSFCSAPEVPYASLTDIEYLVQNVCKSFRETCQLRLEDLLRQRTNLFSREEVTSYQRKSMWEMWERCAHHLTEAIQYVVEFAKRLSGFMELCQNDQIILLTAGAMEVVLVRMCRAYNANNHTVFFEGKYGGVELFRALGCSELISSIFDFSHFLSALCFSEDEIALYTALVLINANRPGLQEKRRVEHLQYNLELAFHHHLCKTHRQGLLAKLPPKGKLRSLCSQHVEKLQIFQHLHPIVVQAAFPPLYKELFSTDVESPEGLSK
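Drosophila Schneider cells stably carrying a metallothionein-driven Gal4 DBD–ROR gamma fusion and a UAS-Photinus luciferase reporter were exposed to compound for 1 hr, then induced with copper sulfate (700 uM final) for 20 hr at ambient temperature before luminescence reading.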
SW480 rerep: inducers of DNA re-replication in SW480 colon cancer cells; 340,000 tested, 1.8% active; AID 624297; SW480 DNA re-replication, Hoechst DNA content imaging, 48 h; Potency, µM (top dose mostly 46.1 µM), for the others: at the highest dose re-replication activation, usual class: activators; note: % of control where 0% means no effect; nearly all actives have a fitted effect of over 55% in size
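Compounds, transferred as 23 nL by pin tool, were incubated with cells for 48 hr; DNA content per nucleus was then quantified by Hoechst staining and fluorescence plate imaging.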
Gal4-VP16 FLuc: inhibits Gal4-VP16 luciferase reporter, ROR gamma counter-screen; Drosophila S2 Gal4-VP16 UAS-luciferase, luminescence, 20 h; Potency, µM (series often up to 53.6 µM), for inactives: at the top dose activity, negative = inhibition, usual class: inhibitors; 310,000 tested, 3.5% active; AID 2546;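 note: Gal4-VP16 expression switched on by copper sulfate through the metallothionein promoter; % is set by controls: 0 for no effect and ±100 for the full control effect; nearly all actives have a fitted effect of over 50% in size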
MCF10A rereplic: inducers of DNA re-replication in MCF 10A breast cells | Potency, µM (series often up to 46.1 µM), without a hit: at the highest dose activity, positive = re-replication, most hits filed as activators | 350,000 tested, 2.9% active | MCF 10A DNA re-replication, Hoechst nuclear intensity, 48 h | AID 624296; note: % of control where 0% means no effect; nearly all actives have a fitted effect of over 50% in size
* = called active by the depositor; ? = inconclusive; / = not tested or not shown; [ ] = remark or other dose. Calls come from the whole dose curve; as a rule, active = well fitted curve in the direction sought with a large enough effect; inconclusive = small, poorly fitted or top-dose-only effect, or another doubt; inactive = no such curve, though single readings can be large; an effect the other way counts as inactive or inconclusive. Potency is the fitted concentration of half-maximal effect.

SMILES	ELG1 DNA repair	RORgamma inh	SW480 rerep	Gal4-VP16 FLuc	MCF10A rereplic
O=C(Nc1nccs1)c1ccc(N2C(=O)C3CCCCC3C2=O)cc1 (centres undefined)	?	-24%	-2%	3%	0%
Cc1cc(SCC(=O)N/N=C/c2ccc(O)c(O)c2)nc2ccccc12	?	17%	?	-24%	18%
Cc1ccc(NC(=O)CSc2nnc(C3COc4ccccc4O3)o2)c(Cl)c1 (centres undefined)	11%	8%	3%	-5%	-2%
CCCCNc1nnc(SCC(=O)c2c(N)n(C3CC3)c(=O)[nH]c2=O)s1	-1%	/	-26%	/	1%
COc1ccc(CCNC(=O)/C(C#N)=C2\N=C(NC(=O)c3ccco3)c3ccccc32)cc1	7.3µM*	19%	?	-19%	?
COc1ccc(-c2c(C)[nH]n3c(=O)c(Cc4ccccc4)c(C)nc23)cc1OC	?	3.5µM*	?	?	?
Fc1cccc(/C=N/n2c(C3CCCCC3)n[nH]c2=S)c1	12%	4µM*	-14%	8.9µM*	15%
COc1ccccc1N(CC(=O)NCCSc1ccc(Cl)cc1)S(C)(=O)=O	-14%	29%	15%	20%	-7%
COc1ccc2nc(N=Nc3ccc(N(C)C)cc3)sc2c1	?	14µM*	2%	1.4µM*	-1%
C=CCOc1ccc(/C=C2\SC(=S)N(N3CCOCC3)C2=O)cc1	-8%	-2%	5.8µM*	1%	-3%
C/C(Cl)=C\Cn1c(O)c(N=NC(N)=S)c2cc(Br)ccc21	-13%	3.2µM*	?	3.2µM*	?
Cc1ccc(/C=N/n2c(-c3cccc(Cl)c3)n[nH]c2=S)o1	1%	5µM*	-3%	?	3%
Fc1ccc(-n2nnnc2-c2cnc(-c3cccs3)nc2C(F)(F)F)cc1	21µM*	-36%	?	?	15µM*
CC(=O)Nc1nc2cc3c(cc2s1)OCO3	?	22%	-1%	-1%	?
C/C(CC(=O)Nc1ccc(Cl)cc1C(F)(F)F)=N\NC(=O)c1ccccn1	?	-45%	14%	1%	11%
Cc1cccc(C(=O)NNC2=C(C(=O)C(F)(F)F)CCC2)c1O	21µM*	6.3µM*	?	10µM*	?
Cc1cc(F)ccc1NC(=S)NC1CCCC1	-20%	6.3µM*	2%	10µM*	0%
Cc1ccc(S(=O)(=O)Nc2cccc3cccnc23)c([N+](=O)[O-])c1	?	0.79µM*	18µM*	0.89µM*	?
CCc1nnc(NC(=O)c2sc3nc4c(cc3c2N)CCCCCC4)s1	?	?	?	?	18µM*
N#Cc1c(NC(=O)c2ccc(Cn3cc(Br)cn3)o2)sc2c1CCCCCC2	-13%	5.6µM*	29%	-10%[0.365 µM]	?
Nc1ccccc1-c1ccc([N+](=O)[O-])cc1	/	/	?	/	23µM*
CCN1CCCC1CNC(=O)c1cn(C)c2ccc(S(=O)(=O)N3CCCCCC3)cc2c1=O (centres undefined)	-4%	7%	0%	-8%	-3%
O=C(Nc1ccccc1)c1cc([N+](=O)[O-])ccc1NCc1cccnc1	?	?	1.3µM*	-8%	0%
CCOc1cc(Br)c(CC(=O)NC2CCCCCC2)cc1OCC	-29%	19%	2%	1%	?
CCS(=O)(=O)Nc1ccc(C2=NN(C(=O)c3ccccc3)C(c3cccs3)C2)cc1 (centres undefined)	16µM*	-21%	7%	5%	?
SMILES	ELG1 DNA repair	RORgamma inh	SW480 rerep	Gal4-VP16 FLuc	MCF10A rereplic
Cc1sc2c(c1C)C(O)=C(C(=O)Nc1ccccc1)S(=O)(=O)N2C	?	-1%	-2%	?	-6%
COc1cccc(OC)c1C(=O)NC(=S)N1CCCCC1c1cccnc1 (centres undefined)	12%	22µM*	-14%	-17%	5%
c1ccc(-c2nc3ccccn3c2NCc2ccc3c(c2)OCO3)cc1	-1%	10µM*	0%	-6%	23%
COC(=O)c1ccc(C(/C=C/[C@@H](C)C(=O)N[C@H](C)CO)NC(=O)OCc2ccccc2)cc1 (some centres undefined)	/	-1%	/	19%	/
CC(=O)c1ccc(OCC(=O)NC(=O)NC2CCCCC2)cc1	5%	26%	28%	?	1%
Cc1cc(C)n(CCC(=O)N2CCc3ccccc32)n1	-3%	-23%	-15%	-6%	-2%
CCc1ccc2c(CN3CCN(S(=O)(=O)c4ccccc4F)CC3)cc(=O)oc2c1	23µM*	/	15%	/	4%
Cc1cc(C(=O)CN2C(=O)NC3(CCCCC3C)C2=O)c(C)n1Cc1cccs1 (centres undefined)	?	?	1%	19%	15%
O=C(O)c1cccc(S(=O)(=O)N2CCN(C(c3ccccc3)c3ccccc3)CC2)c1	1%	-7%	3%	-3%	-16%
O=C(Nc1ccc(Cl)cc1)C1C2C=CC3(O2)C1C(=O)N(CCCN1CCCCC1)C3C(=O)NC1CCCCC1 (centres undefined)	-4%	-18%	3%	8%	-7%
Cc1c(C(=O)OC(C)C)sc(NC(=O)C2CCCO2)c1C(=O)OC(C)C (centres undefined)	?	0%	15%	15%	13µM*
O=C(O)c1ccc(-c2nc3ccccc3s2)o1	?	1%	2%	1%	3%
N/C(=N\N=C\c1ccc(O)c(O)c1)c1nonc1N	?	10µM*	-13%	?	-2%
Cc1ccc2c(c1)C(=O)C(=O)N2CCOc1ccccc1	10%	5%	4.1µM*	10%	19%
Cc1ccccc1Cn1ccc(=NCc2ccccc2)cc1	?	?	5%	?	-3%
Cc1ccc2sc(NC(=O)CSc3nc(C)cc(C)c3C#N)nc2c1	?	0.71µM*	2.8µM*	?	5%
COc1ccc(OC)c(CNS(=O)(=O)c2cc(CN3C(=O)c4cccnc4C3=O)ccc2OC)c1	4%	?	?	?	-2%
O=C(CSc1nc(Nc2ccccc2)nc(N2CCOCC2)n1)Nc1ccc2c(c1)OCCO2	?	?	-3%	-12%	18µM*
CN(Cc1cc(-c2ccccc2)on1)C(=O)c1cc(COc2c(F)cccc2F)on1	?	35%	-4%	-16%	3%
Cc1nn(-c2cc(C)c3ccccc3n2)c2c1CCC2	23%	2.2µM*	-4%	?	-1%
CCN(CC)S(=O)(=O)c1cc(NC(=O)C(C)OC(=O)c2[nH]c(C)c(C(C)=O)c2C)ccc1C (centres undefined)	10µM*	?	4%	-29%	?
N#CCCN(Cc1cccnc1)C(=S)NC(=O)c1ccc(S(=O)(=O)N2CCCC2)cc1	6%	2.5µM*	-3%	?	-1%
O=C(Cc1c[nH]c2ccccc12)NCc1ccccc1F	17%	10%	4%	-3%	-4%
COCCCNC(=S)N/N=C/c1ccc(N(C)C)cc1	?	2.8µM*	-80%	7.1µM*	-33%
O=C(CC(c1ccccc1)c1ccccc1)Nc1ccc(Cl)cn1	12µM*	-16%	?	11%	?
CCOC(=O)c1nnn(-c2ccccc2)c1C	28%	27%	6%	12%	3%
CS(=O)(=O)N(CC(=O)N1CCN(Cc2ccccc2)CC1)c1cccc([N+](=O)[O-])c1	-20%	17%	24%	-4%	2%
O=C(N/N=C/c1cccc([N+](=O)[O-])c1)c1c[nH]c2ccccc12	4%	?	-7%	-8%	0%
CN(c1ccccc1)S(=O)(=O)c1cc(C(=O)N2CCN(c3ccccn3)CC2)ccc1Cl	15µM*	?	-4%	-9%	7%
